Source: PubChem BioAssay (National Center for Advancing Translational Sciences (NCATS))
The full list was thinned out, with hits kept by preference.
Pf Dd2 growth – blocks in vitro growth of P. falciparum Dd2; 4.3% of 120,000 active; P. falciparum Dd2 growth, SYBR Green, 72 h; Potency, µM (doses to about 28.9 µM), hits mostly inhibitors; active = well fitted inhibition curve with a large enough effect; note: nearly all actives have a fitted effect of over 65% in size
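Readout: SYBR Green fluorescence, 485 nm excitation, 535 nm emission, after ~16 h lysis at 37C. Before that, Dd2-infected red cells (2.5% hematocrit) grew 72 h with compound, 29 uM top final concentration.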
Of the large screens only hits and unclear results are named; the others gave an inactive call.

CC(=O)Nc1ccc(CN2CCC3(CC2)CC(=O)c2ccc(Cl)cc2O3)cc1	none
Cc1ccc(C(=O)Nc2ccc3c(N4CCCCC4)ncnc3c2)cc1F	Pf Dd2 growth 6.3µM
CCOc1ccccc1CNC(=O)c1ccc2c(c1)N(S(C)(=O)=O)CC2	none
Cc1ccc(C(=O)N2CC[C@@H]3COCCN(C)[C@@H]3C2)s1	none
O=C(C1CCCC1)N1CC2(CCCN2Cc2cccnc2)Cc2ccccc21 (stereo not drawn)	Pf Dd2 growth 11µM
Cc1ccc(Cn2cnc3nc4c(cc3c2=O)CCCC4)cc1	none
Cn1cnnc1CC1CCN(C(=O)CC2CCCCC2)C1 (stereo not drawn)	none
O=C(N[C@@H]1CCC[C@@H]1C(=O)NCc1ccc(OC(F)(F)F)cc1)c1ccncc1	none
Cc1ccc(Nc2sc(C(=O)c3ccccc3)c(N)c2S(=O)(=O)c2ccccc2)c(C)c1	Pf Dd2 growth 10µM
CN1C(=O)CCC2(CNC(=O)c3ccc(Cn4ccnc4)o3)CCC=C12 (stereo not drawn)	none
O=C1CCCN1CCCN1C(=O)[C@@H]2C[C@@H](O)CN2C2(CN(Cc3cnc4ccccc4c3)C2)C1=O	none
Cc1nc(-c2ccccc2)sc1-c1ccc(SCC(=O)NCc2ccc(Cl)cc2)nn1	none
O=C(c1ccc(C(F)(F)F)cc1)N1CCC2(CC1)CN[S+](=O)([O-])c1cccnc1O2	none
O=C(Nc1ccc2nc(SCCOc3ccccc3)sc2c1)c1ccccc1F	none
Cc1ccc(C(=O)N2CCC(Cc3nncn3C)CC2)cc1N1CCNC1=O	none
O=C(N[C@H]1CO[C@H]2[C@@H]1OC[C@@H]2Nc1nccc(-c2cccc(F)c2)n1)c1cccs1	none
CC(C)C(=O)N[C@@H]1C[C@H](COc2ccc(S(C)(=O)=O)cc2)[C@@H](O)[C@H]1O	none
Cc1cc(Nc2cccc(Cl)c2)nc2ccc(NC(=O)Cc3ccc(Cl)cc3)cc12	none
CC1CCN(S(=O)(=O)C2CCS(=O)(=O)C2)CC1 (stereo not drawn)	none
COc1ccccc1CN1CC[C@H]2COC(=O)N2c2cc(C)ccc2C1	none
Cc1ccc(NC(=O)Cn2cc(S(=O)(=O)Cc3cccc(Cl)c3)c3ccccc32)cc1C	none
O=S(=O)(N[C@H]1[C@H](O)[C@H](O)C[C@@H]1c1ccccc1)c1ccc(C(F)(F)F)cc1	none
Cc1cc(OCC(O)CN2CCN(c3cccc(Cl)c3)CC2)ccc1Cl (stereo not drawn)	none
Cc1nncn1CCN1CCCC(CCC(=O)N(C)C2CCN(C)CC2)C1 (stereo not drawn)	none
CC(=O)Nc1ccccc1-c1nc2ccccc2n(CC(=O)Nc2cccc(C(F)(F)F)c2)c1=O	none
COCc1cc(CC2(NCc3ccccc3)COC2)no1	none
COC(=O)[C@H](Cc1ccc(OC)cc1)NC(=O)[C@H]1CN(C(=O)c2ccc(N(C)C)cc2)CCN1C(=O)c1cccs1	Pf Dd2 growth 0.14µM
COc1ccc(C)cc1Nc1nc(N)c2cc(OC)c(OC)cc2n1	Pf Dd2 growth 2.8µM
O=C(c1ccc(Cl)cc1)N1CCOCC2(CN(Cc3ccccc3)C2)C1	none
Cc1ncsc1CN(C)C1CCc2nn(C)c(=O)n2CC1 (stereo not drawn)	none
CN(C)c1nccnc1OC1CCN(C(=O)CCCc2ccccc2)C1 (stereo not drawn)	none
COc1coc(C(=O)N2CCCC(c3ccccc3)(c3ccccc3)C2)cc1=O	none
CCOC(=O)c1[nH]c(C)c(CCC(=O)NCc2cccc(Cl)c2)c1C	none
CCCCNC(=O)Cc1csc2nc(C)c(-c3cc(C)n(-c4cccc(C)c4)n3)c(=O)n12	none
O=C(NCc1ccc(F)cc1)N1CCC(OC2CCN(Cc3ccccc3)CC2)CC1	none
COc1cc(NC(=O)CSc2c3c(nc4ccccc24)CCC3)cc(OC)c1OC	none
CCN(CC)CCCNC(=O)c1ccc2c(c1)sc1nc(-c3ccc(C)cc3)cn12	Pf Dd2 growth 1.3µM
Cc1noc(-c2cccc(OC3CN(C(=O)Cc4ccccc4)C3)c2)n1	none
O=C(c1cscn1)N1CC[C@@H]2[C@@H](CCC(=O)N2CCCn2ccnc2)C1	none
CN1C(=O)C2(CCN(C(=O)CCn3cnnn3)CC2)c2ccccc21	none
CC(C)CN1CCN(C(=O)C2CCCN(S(=O)(=O)c3ccccc3)CCC(=O)NCC2)CC1 (stereo not drawn)	none
C=CCC1(C(=O)O)CCCN(C(=O)c2cn(CCN)nn2)C1 (stereo not drawn)	none
CN(CC1CCN(CCc2ccc(F)cc2)CC1)C1CCN(Cc2cccnc2)CC1	Pf Dd2 growth 6.31µM
CC1=C(C(=O)OC(C)C)C(c2ccccc2)N2C(CC(=O)NCC3CCCO3)=CSC2=N1 (stereo not drawn)	none
O=C(CCC1CCCC1)N1CCc2c([nH]c3ccccc23)C1c1ccc(F)cc1 (stereo not drawn)	Pf Dd2 growth 11.2µM
O=C(NCCc1cccnc1)c1ccc(-c2nnc3ccc(NC(=O)C4CCC4)cn23)cc1	Pf Dd2 growth 0.4µM
CC1CCC(NC(=O)c2ccc3c(c2)N(Cc2cccc(Cl)c2)C(=O)c2ccccc2S3(=O)=O)CC1 (stereo not drawn)	Pf Dd2 growth 11µM
Cc1ccc(C(=O)Nc2ccc3c(N4CCOCC4)ncnc3c2)cc1C	Pf Dd2 growth 11µM
Cc1ccc(C)c(NC(=O)Cn2cc(S(=O)(=O)Cc3cccc(Cl)c3)c3ccccc32)c1	none
COc1cc(O)ccc1-c1nc2ccc(Br)cn2c1Nc1ccccc1C	Pf Dd2 growth 6.31µM
O=C1N[C@H](CCC(=O)N2CCC(c3nc4ccccc4[nH]3)CC2)C(=O)Nc2ccccc21	none
CN(CC1CCOCC1)S(=O)(=O)c1ccc(Cl)s1	none
COc1ccc(CN2CCc3nn(C)c(=O)n3CC2)cc1Cn1cccn1	none
CC1=C(C(=O)Nc2cccnc2)C(c2ccc(Cl)cc2)n2nc(-c3ccccc3)nc2N1 (stereo not drawn)	none
COc1ccccc1CN1CCN2C(=O)N(C3CCOCC3)C[C@H]2C1	none
CCCC(=O)NCC(c1ccc2c(c1)OCO2)N1CCN(c2ccc(F)cc2)CC1 (stereo not drawn)	none
O=C1NCCN(Cc2cccc(Oc3ccccc3)c2)C1CC(=O)N1CCCOCC1 (stereo not drawn)	none
O=C(Nc1ccc(Cl)cc1Cl)c1ccc2cncn2c1	none
CN(C)c1ncc2c(n1)C(C)(C(=O)NCc1cccc(Cl)c1)CCC2 (stereo not drawn)	none
Cc1ccc(C)c(-n2cc(CN(C)CCO)c(-c3ccccc3)n2)c1	none
COc1ccc(CC(=O)Nc2ccc([C@H]3OCC(=O)N(Cc4ccncc4)[C@@H]3CO)cc2)cc1	none
N#Cc1ccc(C(=O)N2CCCCC2c2nc(CCOCC3CCOCC3)no2)cc1 (stereo not drawn)	none
COC(=O)c1c(NC(=O)c2ccc(C(C)(C)C)cc2)sc2c1CCC(C)C2 (stereo not drawn)	none
Cc1cc2nc(CO[C@H]3CN(Cc4ccc(C(=O)O)cc4)C[C@H]3F)[nH]c2cc1C	none
COC(=O)[C@H](Cc1ccc(OC)cc1)NC(=O)[C@H]1CN(C(=O)Nc2ccccc2)CCN1C(=O)C1CCCCC1	none
CCOc1ccc(C(=O)N2CC(=O)Nc3ccc(F)cc3C2c2ccc(F)cc2)cc1 (stereo not drawn)	none
O=C(CC1(O)C(=O)N(CCc2ccccc2)c2ccc(Br)cc21)c1ccccc1O (stereo not drawn)	Pf Dd2 growth 10µM
